Bioassay records: PubChem, National Center for Advancing Translational Sciences (NCATS)
Lassa entry inh = blocks Lassa virus binding to or entry into cells; Lassa virus pseudotype entry inhibition, cell reporter; Potency, µM (highest dose often 37.9 µM), inactives show at the top dose activity change, negative = inhibition, actives largely listed as inhibitors; 1.2% of 300,000 active; calls by dose curve; tested in HEK293 cells; note: potency is the fitted concentration of half-maximal effect; nearly all actives have a fitted effect of over 50% in size
VACV Venus inh = vaccinia inhibition (Venus reporter). 0.46% of 330,000 active. Potency, µM (highest dose often 36.5 µM), inactives show at the highest dose activity change, negative = inhibition, hits mostly inhibitors. Vaccinia virus Venus reporter expression, fluorescence; calls by dose curve; tested in A549 cells; note: potency is the fitted concentration of half-maximal effect; nearly all actives have a fitted effect of over 30% in size
VACV mCherry inh = inhibitors of vaccinia virus infection (mCherry reporter signal) | Potency, µM (doses to about 36.5 µM), inactives show at the top dose activity change, negative = inhibition, usual class: inhibitors | Vaccinia virus mCherry reporter infection, fluorescence | 0.63% of 310,000 active; calls by dose curve; tested in A549 cells; note: potency is the fitted concentration of half-maximal effect; nearly all actives have a fitted effect of over 35% in size
Marburg entry inh = blocks Marburg virus binding to or entry into cells; Marburg virus pseudotyped entry inhibition, cell reporter; Potency, µM (doses to about 37.8 µM), for the others: at the top dose activity change, negative = inhibition, most hits filed as inhibitors; 1.8% of 300,000 active; AID 540276; calls by dose curve; tested in HEK293 cells; note: potency is the fitted concentration of half-maximal effect
HCV inhibitor = blocks hepatitis C virus. 3.4% of 340,000 active. Potency, µM (titrated, usually from 41.8 µM), for the others: at the highest dose activity change, negative = inhibition, usual class: inhibitors. Huh7.5.1 HCVcc-Cre infection, luciferase reporter, 44 h; active = well fitted inhibition curve with a large enough effect; inconclusive = small, poorly fitted or top-dose-only effect, or another doubt; inactive = no such curve, though single readings can be large or run the other way; note: potency is the fitted concentration of half-maximal effect
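Infectious HCV cell culture screen: compound-treated cells (1,000/well, pre-plated 4 h) are infected with HCVcc-Cre at roughly 0.5 moi and grown 44 h. Infection is quantified by luciferase signal after 15 min substrate incubation at room temperature.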
HCMV inh = inhibitors of human cytomegalovirus; activity change, negative = inhibition, % at 57.5 µM; AID 1259415; 4.5% of 410,000 active; HFF cells, HCMV-luciferase reporter, 72 h; hits give low values; in the data active = activity change below about -60%; inconclusive = no clear call, values can overlap the other calls; inactive = above about -39%
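Compounds were evaluated in HFFs infected with an HCMV luciferase reporter virus (MOI 1 PFU/cell). Luciferase in lysates collected 72 h post infection served as the replication measure.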
* hit, by the source's call; i = inactive; ? = inconclusive; · = not tested or not shown; [ ] = dose if it differs, or a comment. Only some compounds are listed: those with a hit (about 7.8% of all), similar ones and a draw of the others. % is set by controls: 0 for no effect and ±100 for the full control effect.

SMILES	Lassa entry inh	VACV Venus inh	VACV mCherry inh	Marburg entry inh	HCV inhibitor	HCMV inh
Cc1ccc2c(c1)N(C(=O)CCC(=O)N1CCN(c3ccccc3)CC1)CCO2	·	14%	4%	·	-11%	-33
Cc1ccc(C)c(CSc2cn(CCNC(=O)c3cccs3)c3ccccc23)c1	?	-12%	-16%	?	·	-83*
CC(C)(C)c1cc(C(=O)N/N=C/c2cc3c(cc2Br)OCO3)n[nH]1	·	·	·	·	11µM*	7
Cc1ccc(C(=O)Nc2nc3ccc(S(C)(=O)=O)cc3s2)s1	?	·	·	-3%	-4%	114
O=c1c2ccccc2sn1-c1cccc(Cl)c1	·	-27%	-9%	·	·	-28
O=C(c1cnn(-c2ccccc2)c1)c1ccc2ccccc2c1O	2%	-10%	-11%	-22%	-17%	62
COc1cc(NC(=S)NC(=O)c2ccccc2C)ccc1NC(=O)c1cccs1	0%	-25%	?	-17%	2µM*	-1
CC(C)N[C@@H](C)Cc1ccc(I)cc1	·	·	·	16µM*	·	·
CC(C)Cn1c(=O)c2ccccc2n2c(CCC(=O)N3CCN(c4ccccc4F)CC3)nnc12	·	-13%	-27%	0%[46.1 µM]	·	51
CN(C)S(=O)(=O)c1ccc(Cl)c(NC(=O)C2CCN(S(=O)(=O)c3cccs3)CC2)c1	·	·	·	·	?	-66*
CCOc1ccc(S(=O)(=O)N2CCN(C(=O)c3ccc(C)c(S(=O)(=O)N4CCOCC4)c3)CC2)cc1	?	-28%	?	?	?	-61*
Cc1ccc(O)c(C(=O)CC(=O)c2ccccc2Cl)c1	?	-18%	-12%	?	5µM*	-9
Cc1noc(C)c1CSc1nc2ccccc2[nH]1	5%	?	·	14%	18%	95
N/C(=N\OC(=O)c1ccc2c(c1)OCO2)c1cccc(Br)c1	·	4%	-7%	?	13%	62
Cc1ccc2c(Cl)cc(Cl)c(OCC(=O)NC(C)(C)C)c2n1	·	·	·	·	22µM*	4
COc1ccc(/C=N/NC(=O)c2ccc(CSc3nc(C)cc(C)n3)cc2)c(OC)c1OC	14%	-28%	?	5%	?	?
CC(C)(C)c1ccc(C(=O)N2CCC3(CC2)CC3C(=O)NCCc2ccccn2)cc1 (stereo not drawn)	·	-8%	-15%	·	·	·
CCN1CCN(CC2COc3ccccc3O2)CC1 (stereo not drawn)	·	·	·	·	8%	-64*
CC(Sc1nc(-c2ccccc2)cc(C(F)(F)F)n1)C(=O)NCc1ccco1 (stereo not drawn)	-9%	-12%	-25%	?	11µM*	-38
COc1cc2ccccc2cc1C(=O)N(CCN(C)C)c1nc2c(OC)ccc(OC)c2s1	?	?	-23%	?	?	-36
CCOCCCn1c(SCC(=O)Nc2ccccc2)nc2ccccc2c1=O	?	?	-22%	-20%	-7%	-38
N#C/C(=C/c1ccc(Sc2nc3ccccc3[nH]2)o1)c1ccccc1F	-17%	·	·	-6%	11µM*	-102*
Cc1ccc(-c2csc(N(CCCN(C)C)C(=O)c3ccco3)n2)cc1	-10%	-8%	-4%	?	?	-13
CCC(=O)N1N=C(c2ccc(NS(=O)(=O)c3ccccc3)cc2)CC1c1ccco1 (stereo not drawn)	·	·	·	·	11µM*	-40
COc1ccc(CN(C)C(=O)c2cccc(S(=O)(=O)N3CCN(c4ccccc4)CC3)c2)c(OC)c1OC	?	-28%	?	?	8.9µM*	-70*
SMILES	Lassa entry inh	VACV Venus inh	VACV mCherry inh	Marburg entry inh	HCV inhibitor	HCMV inh
Cc1cc(N2CCN(c3cccc(C(F)(F)F)c3)CC2)n2ncnc2n1	-27%	-21%	·	-27%	8%	-17
O=C(Cn1nc2ccccc2n1)N/N=C/c1cc([N+](=O)[O-])ccc1O	?	-19%	-2%	10µM*	?	11
O=C(CCl)N1CCN(S(=O)(=O)c2ccc3c(c2)CCC3)CC1	·	·	·	·	14µM*	-80*
O=C(c1ccco1)N(Cc1cccnc1)c1nc2ccc(F)cc2s1	-17%[46.1 µM]	-2%	-13%	·	·	4
O=S(=O)(c1ccc(O)cc1)c1ccc(O)cc1	·	·	·	·	0%	-14
CC1CCC(NC(=O)c2ccc3c(c2)N(Cc2cccc(F)c2)C(=O)c2ccccc2S3)CC1 (stereo not drawn)	11%[46.1 µM]	-22%	-22%	·	·	104
